Measured values from PubChem BioAssay AID493066 (National Center for Advancing Translational Sciences (NCATS), 2011).
Records with an inconclusive call do not appear. Active and inactive are the calls of the source. Calls come from the whole dose curve; as a rule, active = well fitted cell-killing curve with a large enough effect; inconclusive = small, poorly fitted or top-dose-only effect; inactive = flat fitted curve, though single readings scatter.

Experiment: HBEC Cell Viability Secondary Assay for qHTS Assay for Epigenetic Modulators
Details: HBEC normal bronchial cells viability, ATP luminescence, 72 h
Text: NIH Molecular Libraries Screening Centers Network [MLSCN] NIH Chemical Genomics Center [NCGC] MLSCN Grant: 1 X01 MH079860-01 Assay Provider: Elisabeth D. Martinez, University of Texas SW Medical Center NCGC Assay Overview: This secondary assay characterizes selected actives identified in the qHTS of the Locus Derepression (LDR) assay (PubChem AID 1865). The LDR assay detects the derepression of a GFP reporter that is stably integrated in a region of the genome of murine c127i mammary cells that is presumably silenced. Compounds that cause derepression of the locus to express GFP are identified by enumerating GFP positive cells using a laser-scanning microplate cytometer. […] Cell viability was measured using a luminescence-based detection reagent that measures cellular ATP levels.
NCGC Assay Protocol Summary HBEC cells were seeded at 125 cells/5 uL/well in white, solid bottom, 1536 well plates (Greiner). […] Plates were incubated 72 hours at 37deg C and 5% CO2, then 3.5 uL/well CellTiter-Glo(R) (Promega) detection reagent was added, plates were incubated at ambient temperature for 10 minutes and luminescence was measured by a ViewLux (Perkin Elmer) reader. […] A quantitative high-throughput screen identifies potential epigenetic modulators of gene expression. […] A quantitative high-throughput screen identifies potential epigenetic modulators of gene expression. […]

SMILES	Potency
COc1ccc(OC)c(N2C(=O)NC(=O)/C(=C\c3ccc([N+](=O)[O-])s3)C2=O)c1	28.1 µM (active)
O=C1NC(=O)N(CCc2ccc(F)cc2)C(=O)/C1=C/C=C/c1ccccc1	7.91 µM (active)
